# The sample as a whole holds a higher share of hits than the screen did.
# LmPK inhibitor = blocks Leishmania mexicana pyruvate kinase activity; Potency, µM (top dose mostly 57.5 µM), actives largely listed as inhibitors; Q27686; purified LmPK, Kinase-Glo ATP luminescence, 1 h; 290,000 compounds, 0.37% hits; AID 1721
# Target sequence (Q27686 whole entry, looked up): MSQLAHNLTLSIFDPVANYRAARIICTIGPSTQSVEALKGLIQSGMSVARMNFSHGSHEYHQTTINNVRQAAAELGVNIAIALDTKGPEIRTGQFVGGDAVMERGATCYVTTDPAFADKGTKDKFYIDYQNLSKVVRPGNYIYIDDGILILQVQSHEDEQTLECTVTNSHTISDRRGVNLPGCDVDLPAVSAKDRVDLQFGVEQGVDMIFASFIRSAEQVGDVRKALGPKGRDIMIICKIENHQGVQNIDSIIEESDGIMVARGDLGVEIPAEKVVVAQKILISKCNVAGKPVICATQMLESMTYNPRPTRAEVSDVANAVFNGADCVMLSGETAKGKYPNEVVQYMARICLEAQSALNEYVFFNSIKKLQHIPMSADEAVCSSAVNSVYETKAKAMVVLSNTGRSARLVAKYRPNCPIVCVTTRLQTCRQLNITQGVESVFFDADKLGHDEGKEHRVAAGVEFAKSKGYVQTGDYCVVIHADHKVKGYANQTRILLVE
#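 Pyruvate kinase activity monitored as ATP production (luciferase luminescence). Conditions: 0.1 nM enzyme, 0.5 mM PEP, 0.1 mM ADP, 1 h, RT; normalized against uninhibited and no-enzyme wells.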
# FBPA Giardia inh = blocks Giardia fructose-bisphosphate aldolase activity. purified Giardia FBPA. 290,000 compounds, 0.71% hits. Potency, µM (titrated, usually from 59.6 µM), usual class: inhibitors. A8B2U2. AID 2451; also: nearly all actives have a fitted effect of over 55% in size
#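 Giardia FBPA (40 nM reagent) was preincubated 10 min at RT with compound (up to 57.5 uM final), then substrate plus GAPDH/TPI/NAD/arsenate coupling system with diaphorase/resazurin was added; resorufin fluorescence (525/598 nm) was read after 20 min.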
# Shiga inhibitor = blocks Shiga toxin action in Vero cells. Vero cells, Shiga toxin protein synthesis inhibition reporter. inhibition, % at 38.7 µM. 290,000 compounds, 9.2% hits; in the data active = inhibition mostly above about 28%, no sharp cut-off; inactive = mostly below about 43%
# TbPYK inhibitor = blocks Trypanosoma brucei pyruvate kinase. Q57TT1. TbPYK enzyme, Kinase-Glo Plus ATP luminescence, 45 min. Potency, µM (series often up to 76.8 µM), most hits filed as inhibitors. 410,000 compounds, 0.12% hits. AID 624173; also: nearly all actives have a fitted effect of over 50% in size
#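 TbPYK + substrate in 50 mM TEA pH 7.2, 100 mM KCl, 10 mM MgCl2, 0.05% BSA, 0.01% Tween-20; cpd pinned; ADP 130 uM final; 45 min RT; Kinase-Glo Plus 10 min; luminescence endpoint.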
# CHX counter = counter-screen for Shiga toxin inhibitors: cycloheximide protein synthesis inhibition; cell reporter, cycloheximide protein synthesis inhibition counterscreen; 300,000 compounds, 12% hits; max response, %; in the data active = max response mostly above about 13%, no sharp cut-off; inactive = mostly below about 14%; also: read at 38.3 µM for the half of the compounds with a filed dose
# Sm TGR inh = blocks Schistosoma mansoni thioredoxin glutathione reductase; Q962Y6; purified TGR, DTNB reduction, TNB absorbance 405 nm; Potency, µM (doses to about 114 µM), usual class: inhibitors; 360,000 compounds, 3% hits; AID 485364; also: nearly all actives have a fitted effect of over 60% in size
#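 TGR 20 nM + NADPH 100 uM (dispensed conc.), cpd preinc 15 min RT; start with NADPH (500 uM addition) then DTNB (15 mM addition). Kinetic TNB absorbance, 405 nm filter. Four-parameter Hill fit across titration.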
# Numbers stand for hits; n = inactive; u = inconclusive; x = no result shown; + = active, no number. Unless noted, calls follow the shape of the dose curve; as a rule, active = well fitted curve in the direction sought with a large enough effect; inconclusive = small, poorly fitted or top-dose-only effect, or another doubt; inactive = no such curve, though single readings can be large; an effect the other way counts as inactive or inconclusive.
SMILES,LmPK inhibitor,FBPA Giardia inh,Shiga inhibitor,TbPYK inhibitor,CHX counter,Sm TGR inh
O=C(N/N=C\c1ccccn1)c1cccc(C(=O)N/N=C\c2ccccn2)n1,x,x,x,n,x,x
CCOC(=O)N1CCc2c(sc3c2c(=O)n(-c2ccc(F)cc2)c(=O)n3CC(=O)c2ccc(Cl)cc2)C1,x,x,x,n,x,n
O=C1c2ccccc2C(Nc2ccccc2)N1c1ccc(Cl)cn1 (centres undefined),n,n,169,n,71,n
Cc1ccc(OCc2nc3ccccc3n2CCOc2ccc(Cl)cc2)cc1,x,x,x,n,x,n
CCN(Cc1cccs1)C(=O)CN1CCN(S(=O)(=O)c2ccc3c(c2)OCCCO3)CC1,x,x,x,n,x,n
Cc1cc(SCC(=O)c2ccccc2)n2ncc(-c3ccccc3)c2n1,n,n,67,n,61,n
COc1ccc(C(=O)N[C@H](C(=O)OCC(=O)NC(=O)c2cccn2C)C(C)C)cc1,n,n,n,n,15.5,n
Cc1cc(C)nc(SCc2ccc(C(=O)N/N=C/c3cccc(O)c3O)cc2)n1,n,u,n,n,17,n
CC1CCC(NC(=O)c2ccc(/C=C3\Oc4ccccc4N(C)C3=O)cc2)CC1 (centres undefined),n,n,n,x,25,n
Cc1ccc(/C=C/C(=O)OCC(=O)NC(C)c2ccccc2)o1 (centres undefined),x,x,x,n,x,35µM
O=C(c1cccs1)N1CCN(C(=O)c2cccs2)C1=S,x,x,x,n,x,x
Cc1ccccc1-c1noc(-c2ccc(NCc3cccnc3)c([N+](=O)[O-])c2)n1,x,x,x,n,x,n
COC(=O)C(Cc1ccc(OC(=O)c2ccccc2C)cc1)N1Cc2ccccc2C1=O (centres undefined),n,n,+,n,33,n
CN=C1S/C(=C\c2ccc(N3CCOCC3)cc2C)C(=O)N1C,n,n,n,n,n,n
C#CC(=O)N(c1ccc(OC)c(OC)c1)C(C(=O)NC1CCCC1)c1cccs1 (centres undefined),n,n,n,n,n,5.62µM
O=C(c1ccncc1)N1CCC2(CCCN(c3cccc(-c4ccccc4)c3)C2)CC1,x,n,x,n,x,x
Cc1cc(C(=O)COc2ccccc2C(N)=O)c(C)n1CC1CCCO1 (centres undefined),n,n,n,n,26,n
O=C(c1cc(COc2ccc(F)c(F)c2)on1)N1CCSCC1,n,x,62,n,47,n
CCOC(=O)c1ccccc1NC(=O)c1nn(-c2ccc(C)cc2)c(=O)n(C)c1=O,x,x,x,n,x,n
Cn1c(=O)cc(OCCCC(=O)NCc2ccco2)c2ccccc21,n,n,n,n,n,39.8µM
Cc1ccc(-c2nc(N)s[n+]2-c2ccccc2)cc1,31.6µM,u,91.0,u,80.9,n
COc1ccc(O)c(-c2nc(N)nc(N)n2)c1,x,x,x,n,x,n
COc1ccc(NC(=O)N2CCOCC2)cc1,n,n,x,n,n,n
O=C(C1CCCN(S(=O)(=O)c2cccs2)C1)N1CCN(c2ccccc2F)CC1 (centres undefined),x,x,x,n,x,n
CC(C)OC(=O)c1cccc(NC(=O)c2ccccc2)c1,n,n,69.5,n,26.1,n
SMILES,LmPK inhibitor,FBPA Giardia inh,Shiga inhibitor,TbPYK inhibitor,CHX counter,Sm TGR inh
OC[C@@H]1CN(Cc2ccc(-c3ccccc3)cc2)C[C@H](n2cnc3c(NC4CCC4)ncnc32)O1,x,x,x,n,x,x
C=CCc1c(C)nc(SCc2ccccc2)[nH]c1=O,n,u,n,n,16,n
COc1ccc(-c2noc(CNC(=O)CCN3C(=O)[C@H]4CC=CC[C@H]4C3=O)n2)cc1,n,x,n,n,n,n
Clc1ccccc1Cn1nnc2c(Nc3ccccc3)ncnc21,n,n,n,n,16,n
CCOc1ccc(N2C(=O)/C(=C/c3ccccc3)N=C2SC)cc1,n,n,n,n,n,n
CC(C)CCNC(=O)CN(C(=O)CCC(=O)Nc1nccs1)c1ccc2c(c1)OCCO2,n,n,68.4,n,35.4,n
COC(=O)c1ccc(CSc2nc3ccccc3[nH]2)o1,n,n,n,n,10.6,n
CCc1ccc(OCCNC(=O)OCc2ccccc2)cc1,n,n,n,n,n,n
CC1CCN(C(=O)CN(CCc2ccccc2)S(C)(=O)=O)CC1,n,n,n,n,n,n
Cc1ccc(-c2c(C(=O)N3CCN(c4cccc(C)c4C)CC3)oc(=O)c3ccccc23)cc1,x,x,x,n,x,n
O=C(Nc1cccc(F)c1)c1ccc(Br)o1,n,n,77,n,60,n
C=COC(=O)c1sc2nc(C)cc(C)c2c1N,n,n,n,n,n,n
CNc1cnc(-c2ccccc2OC)cn1,x,x,x,n,x,x
COc1ccccc1-c1ccc(SCc2ccc(C)cc2)nn1,n,n,76.4,n,32.2,n
CCOC(=O)N/N=C/c1ccc(C)o1,n,n,n,n,n,n
Cc1nc2sc(C(=O)OC(C)C)c(N)c2c(C)c1C,n,n,41,n,19,n
CC(C)(C)c1ccc(C(=O)Nc2ccc(F)cc2)s1,n,n,70.7,n,39.5,n
C/C(=N/NC(=O)c1ccc2nc[nH]c2c1)c1cccs1,n,n,55,n,39,n
COc1ccc(-c2cc(C)no2)cc1S(=O)(=O)NCCc1ccco1,n,x,n,n,n,n
N/C(=N\OC(=O)c1ccc2ccccc2c1)c1ccccc1Cl,n,x,176.4,n,50.8,n
CC(=O)Nc1ccc(NC(=O)c2ccccc2F)cc1,n,n,58,n,20,n
CC1(C)C=Cc2cc3ccc(=O)oc3cc2O1,u,n,62,n,53,n
Cn1c(Br)nc2c1c(=O)n(CC(O)COc1ccccc1)c(=O)n2C (centres undefined),n,n,n,n,n,50µM
Cc1cc(-n2ccnc(NCCc3ccc(S(N)(=O)=O)cc3)c2=O)ccc1Br,x,x,x,n,x,n
COc1ccc(/C=C/C2=Nc3ccccc3NC(C)(C)C2)cc1OC,n,n,59,n,42,n
Cc1ccc(-c2nnc(SCC(=O)CC(=O)Nc3ccccc3)n2C)cc1,n,n,n,n,n,n
CCCc1ccc(Oc2cc(Cl)nc(N)n2)cc1,n,n,n,n,16,n
COc1ccc2nc(NC(=O)CSc3ccccc3)sc2c1,n,n,138,n,57,n
Cc1ccc(SCCSc2nc(N)cc(=O)[nH]2)cc1,n,n,n,n,21.7,n
CCCN1C=CC(=C/C=C(\C#N)C(=O)OCC)C=C1,n,n,93,x,28,n
